The structures appear in SMILES notation. Hit rate of the full screen: of about 4,100 compounds, about 1,600 (39%) were called active. About 25% were inconclusive and are not listed. The list shows a part of the results. Values without a mark were called inactive. The call rests on the fitted dose curve; in most records, active means well fitted inhibition curve with a large enough effect; inconclusive means small, poorly fitted or top-dose-only effect; inactive means no such curve, though single readings can be large or run the other way.
On the % scale 0 is the no-effect control and ±100 the full control effect; potency means the concentration at half of the fitted maximal effect.

This test in a line: qHTS Validation assay for Inhibitors of Plasmodium falciparum Dd2 growth in vitro. Further: nearly all actives have a fitted effect of over 70% in size. To be noted: P. falciparum Dd2 in RBCs, SYBR Green growth, 72 h; series mostly up to 28.7 µM; activity change, negative = inhibition: at the top concentration. In a few lines: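 P. falciparum Dd2-infected red blood cells (2.5% hematocrit, 0.3% parasitemia) grown 72 h at 37 °C under 5% O2 with compounds in a titration, 29 uM to 0.5 nM final. Growth read as SYBR Green-1 fluorescence after ~16 h lysis; artesunate 300 nM as positive control.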
A general note: In qHTS, concentration-response curves come from the screen itself.
For the molecule `CCOC(=O)c1c(N)sc2c1CCN(Cc1ccccc1)C2`, the Potency is 5.31 µM (active).
With `COc1ccc(C(=O)N2CCC[C@H]2c2nc(-c3ccccc3Cl)no2)cc1OC`, the “activity change, negative = inhibition” value is 4.37%.
`O=C(O)COc1ccc(-c2nccc3c2C(=O)N(Cc2ccccc2)CC(CNC(=O)c2ccc(F)cc2)O3)cc1` (stereo not given): the “activity change, negative = inhibition” value is -17.6%.
Take `COc1ccc2c(C)c(C(=O)N3CC(Oc4c(C)cccc4C)C3)oc2c1`: the “activity change, negative = inhibition” value was 41.8%.
For the molecule `CN(C)CC(O)COc1ccc(C(C)(C)c2ccc(OCC(O)CN(C)C)cc2)cc1` (stereo not given), the Potency is 8.41 µM (active).
Take `C=C(C)CSc1nc2sc3c(c2c(=O)n1C1CCCCC1)CCN(C)C3`: the Potency was 2.37 µM (active).
As for `CCCc1noc(-c2ccn3c(CNC(=O)c4cccc(N(C)C)c4)nnc3c2)n1`, the “activity change, negative = inhibition” value is -28.6%.
As for `O=C(Nc1ccc(S(=O)(=O)NC2=NCCCCC2)cc1)c1ccco1`, the “activity change, negative = inhibition” value is 32.7%.
`CCc1noc(-c2ccn3c(CNC(=O)COc4cccc(C)c4)nnc3c2)n1`: the “activity change, negative = inhibition” value was 27.4%.
Same read-out and setting: in the case of `CCN1C(=O)C2CC3(CCN(C(=O)CCc4nc5ccccc5[nH]4)CC3)CN2C1=O` (stereo not given) it was 13.2%.
Consider `O=C(NCCCNc1ccnc2cc(Cl)ccc12)c1ccccc1F`, for which the Potency was 0.842 µM (active).
As to `CC1CCCCN1S(=O)(=O)c1ccc(C(=O)Nc2ccccc2-c2nc3ccccc3[nH]2)cc1` (stereo not given), the Potency was 7.5 µM (active).
In the case of `CN1CCCCC(CC(=O)NCCc2ccccc2)C1=O` (stereo not given), the “activity change, negative = inhibition” value was 19.6%.
On the same count and under the same terms, in the case of `O=C(NCc1ccco1)C1CCc2sc(C(=O)N3CCCCCC3)cc2C1` (stereo not given) it was -4.94%.
`Cc1ccc2nc(-c3ccccc3O)c(Nc3ccccc3C)n2c1`: the Potency is 2.37 µM (active).
As for `O=C(c1ccc(F)c(Cl)c1)N1CCN(c2cc(C(F)(F)F)ncn2)CC1`, the “activity change, negative = inhibition” value was 5.98%.
For `c1cc(-c2noc([C@@H]3Cc4nc[nH]c4CN3CC3CCCCC3)n2)ccn1`, the Potency is 21.7 µM (active).
For the molecule `O=C(CN1CCC(n2nnc3cc(F)ccc32)CC1)Nc1ccccc1N1CCOCC1`, the Potency was 5.31 µM (active).
Same read-out and setting: the value for `COc1ccc(NC(=O)C(c2ccc(Cl)cc2)C(C)C)cn1` (stereo not given) was 1.88 µM (active); that for `O=C(Nc1nc2ccccc2n1Cc1ccccc1)c1ccc(COc2ccccc2[N+](=O)[O-])o1` was 16.8 µM (active); that for `N#Cc1ccc(CN2CC[C@@H]3C(=O)NCCCCCCN(Cc4ccncc4)[C@@H]3C2)cc1` was 10.6 µM (active).
Consider `Oc1ccc(Cl)cc1CNCc1cccc2ccccc12`, for which the Potency was 0.842 µM (active).
Regarding `Fc1cccc(CN2CCC(N3CC(OCC4CC4)C34CCCCC4)CC2)c1` (stereo not given), the Potency is 4.22 µM (active).
Take `O=C1NC2(CN(Cc3ccc(F)cc3)C2)Oc2ccccc21`: the “activity change, negative = inhibition” value was -14.2% [at 43.1 µM].
Regarding `CCOC(=O)c1cccc(NC(=O)Cn2ncc3c4ccccc4n(Cc4ccccc4)c3c2=O)c1`, the “activity change, negative = inhibition” value was -0.944%.
On to `C#CCNC(=O)C[C@@H]1c2nc(NC(=O)OCC=C)sc2C[C@@H]2[C@](C)(CO)[C@H](O)CC[C@]21C`, for which the Potency was 15 µM (active).
On to `COc1ccc(CNC[C@H]2COCc3nc4cc(C(F)(F)F)ccc4n32)cn1`, for which the “activity change, negative = inhibition” value was 14.2% [at 43.1 µM].
`CN(C)c1cccc(-c2nccc3c(=O)cc(-c4cn[nH]c4)oc23)c1`: the “activity change, negative = inhibition” value was -2.52% [at 43.1 µM].
`CC(=O)Nc1cccc(OCc2nnc(C(=O)N3CCC[C@@H]3C(c3ccccc3)c3ccccc3)n2-c2ccccc2)c1`: the Potency is 10.6 µM (active).
For `O=C1c2ccccc2C2=Nc3ccccc3SC(c3ccccc3F)C12` (stereo not given), the Potency is 4.73 µM (active).
As for `COc1ccccc1Nc1cnc2ccc(-c3ccc(F)cc3)nn12`, the Potency is 6.85 µM (active).
Same read-out and setting: in the case of `CC(C)OCc1cc(CN2CCN(c3cccc(C(F)(F)F)c3)CC2)c(O)c2ncccc12` it was 6.68 µM (active).
Take `O=C(c1ccncc1)N1CCC(Cc2nc(-c3ccccc3)n[nH]2)CC1`: the “activity change, negative = inhibition” value is -3.39%.
Regarding `Cc1cc(C)cc(C(=O)Nc2ccc3c(N4CCCC4)ncnc3c2)c1`, the Potency is 2.37 µM (active).
`O=C(c1cccc(Cl)c1)N1CCC(c2nc3c(nnn3Cc3ccc(F)cc3F)c(=O)[nH]2)CC1`: the Potency was 5.96 µM (active).
As to `CCS(=O)(=O)c1ccc2oc(Nc3cc(C)cc(C)c3)nc2c1`, the “activity change, negative = inhibition” value was -17.2%.
Same read-out and setting: in the case of `CCOC(=O)c1cccc(NC(=O)C2=C(C)C(=O)OC23CCCCC3)c1` it was 1.2%.
Same read-out and setting: the value for `COc1ccccc1C(=O)N1CCCN(c2nnc3cccc(C)n23)CC1` was 9.24%; that for `Cn1cc(C(NS(=O)(=O)c2cccc3c2OCCO3)C2CC(O)C2)cn1` (stereo not given) was 14.4%.
For the molecule `CN(C)c1ccc(-c2ccnc(N[C@H]3CO[C@H]4[C@@H]3OC[C@@H]4NC(=O)NCc3ccccc3)n2)cc1`, the “activity change, negative = inhibition” value was 0.409%.
Turning to `CC1(c2ccccc2)N(Cc2ccccc2)C(=O)OC12CCN(Cc1cccnc1)CC2` (stereo not given), the Potency was 15.3 µM (active).
Turning to `Cc1cc(N)c2cc(NC(=O)/C=C/c3ccccc3Cl)ccc2n1`, the Potency is 1.88 µM (active).
For the molecule `Cc1ccc(CNC(=O)c2ccc(N3CCC4(CC3)CC(c3cccc(Br)c3)=NO4)c(NC(=O)c3ccco3)c2)cc1`, the Potency is 8.41 µM (active).
On to `Cc1ccc2c(n1)N(C)[C@H](CO)CCN(Cc1ccc(C(F)(F)F)cc1)C2`, for which the Potency was 15.3 µM (active).
Turning to `c1ccc(Nc2cc3c(cn2)CN(Cc2ccsc2)CCN3)cc1`, the Potency is 13.7 µM (active).
As for `COc1ccc(C(=O)N[C@@H]2CCC[C@@H]2C(=O)NCc2ccc(C)o2)cn1`, the “activity change, negative = inhibition” value was -6.41%.
For `CN(C)CCCNc1c2ccccc2nc2ccccc12`, the Potency was 4.22 µM (active).
Turning to `CCCCC(CC)CNC(=O)CCCCCn1c(=O)[nH]c2ccsc2c1=O` (stereo not given), the “activity change, negative = inhibition” value is -7.19%.
For `COc1ccc(/C=C\c2onc(C)c2S(=O)(=O)N2CCC(C(=O)Nc3ccc(C)cc3C)CC2)cc1`, the Potency is 0.842 µM (active).
Regarding `Cc1cc(OCCn2cc(C(=O)c3ccco3)c3ccccc32)ccc1Cl`, the Potency is 5.31 µM (active).
